GLS inh = qHTS for Inhibitors of Glutaminase (GLS); Potency, µM (series often up to 45.5 µM), for inactives: top-dose activity change, negative = inhibition, usual class: inhibitors; GLS enzymatic activity, qHTS titration; Glutaminase kidney isoform, mitochondrial (Homo sapiens), O94925; 410,000 compounds, 0.21% hits; note: % is set by controls: 0 for no effect and ±100 for the full control effect
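Enzyme dispensed in phosphate buffer (45 mM, pH 8.2, 0.02% Tween-20), compounds pinned in, then 1 mM L-glutamine solution and the glutamate oxidase–HRP–Amplex Red mix added; fluorescence read immediately and again after 30 min at room temperature.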
APE1 inh = qHTS Assay for Inhibitors of the Human Apurinic/apyrimidinic Endonuclease 1 (APE1). DNA repair nuclease/redox regulator APEX1 (Homo sapiens), P27695. recombinant APE1, TAMRA/BHQ-2 abasic DNA cleavage fluorescence. Potency, µM (top dose mostly 65.8 µM), for the others: at the top dose activity change, negative = inhibition, actives largely listed as inhibitors. 350,000 compounds, 0.35% hits. AID 2517, 2012;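 note: plate controls were vehicle for no effect and reference inhibitor for full effect; nearly all actives have a fitted effect of over 55% in size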
Target sequence (P27695 whole entry, looked up): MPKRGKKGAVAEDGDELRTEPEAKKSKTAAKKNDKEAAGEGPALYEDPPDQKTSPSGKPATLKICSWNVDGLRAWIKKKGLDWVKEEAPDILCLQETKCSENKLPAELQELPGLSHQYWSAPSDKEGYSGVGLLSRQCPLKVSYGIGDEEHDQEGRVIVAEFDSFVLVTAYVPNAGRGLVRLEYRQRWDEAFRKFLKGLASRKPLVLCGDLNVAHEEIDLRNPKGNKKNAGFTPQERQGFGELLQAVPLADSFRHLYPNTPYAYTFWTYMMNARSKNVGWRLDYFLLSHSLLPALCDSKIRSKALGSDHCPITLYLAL
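APE1 at 0.75 nM final was preincubated with compound 15 min at room temperature, then 50 nM double-stranded THF abasic-site substrate (5'-TAMRA/3'-BHQ-2) was added. Fluorescence (ex 525/em 598 nm) was read kinetically; third-minus-first read gave activity.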
Pol beta inh = qHTS Assay for Inhibitors of DNA Polymerase Beta. Pol beta primer extension/strand displacement, fluorescence kinetic. 340,000 compounds, 1.3% hits. AID 485314, 2010. P06746. Potency, µM (series often up to 114 µM), for the others: at the highest dose activity change, negative = inhibition, usual class: inhibitors; note: % is set by controls: 0 for no effect and ±100 for the full control effect
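Kinetic readout of DNA synthesis with strand displacement by Pol beta. Compound and 10 nM enzyme sit 15 min at room temperature; 50 nM substrate starts the reaction, read immediately and at 10 min.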
Pol kappa inh = qHTS for Inhibitors of Polymerase Kappa | DNA polymerase kappa (Homo sapiens), Q9UBT6 | purified Pol kappa, fluorescent DNA synthesis assay, 10 min | Potency, µM (top dose mostly 107 µM), without a hit: at the top dose activity, negative = inhibition, usual class: inhibitors | 400,000 compounds, 0.53% hits | AID 588579, 2011; note: % is set by controls: 0 for no effect and ±100 for the full control effect
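Inhibition of 10 nM Pol kappa is measured by a fluorescent read-out at 0 and 10 min following addition of 50 nM substrate (final), with a 15-min room-temperature compound preincubation.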
Pol eta inh = qHTS for Inhibitors of Polymerase Eta; recombinant Pol eta, fluorescent DNA replication assay; Potency, µM (series often up to 114 µM), without a hit: at the top dose activity change, negative = inhibition, most hits filed as inhibitors; AID 588591, 2011; 390,000 compounds, 1.2% hits; note: % is set by controls: 0 for no effect and ±100 for the full control effect
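Pol eta at 10 nM preincubated with compounds 15 min at room temperature; reaction started with fluorescent substrate (50 nM final) and read kinetically at 0 and 10 min.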
POLI inh = qHTS for Inhibitors of Polymerase Iota | Pol iota fluorescent replication assay, 10 min | Potency, µM (series often up to 115 µM), for the others: top-dose activity, negative = inhibition, usual class: inhibitors | AID 588590, 2011 | DNA polymerase iota (Homo sapiens), Q9UNA4 | 390,000 compounds, 1% hits
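Fluorescent replication assay read twice, at 0 min and 10 min after adding 50 nM (final) substrate. Enzyme (10 nM) and compounds were first incubated 15 min at room temperature; enzyme-free buffer wells were negative controls.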
An asterisk follows results filed as active. Sampled rows, rich in hits. Any-hit rate of the full collection: about 2.4%. Calls come from the whole dose curve; as a rule, active = well fitted curve in the direction sought with a large enough effect; inconclusive = small, poorly fitted or top-dose-only effect, or another doubt; inactive = no such curve, though single readings can be large; an effect the other way counts as inactive or inconclusive. Potency is the fitted concentration of half-maximal effect.

What do the screens show for `COC(=O)c1cc(O)c(O)c(O)c1`?
GLS inh: 1.9%; APE1 inh: 14.1µM*; Pol beta inh: inconclusive; Pol kappa inh: -10.9%; Pol eta inh: -14.5%; POLI inh: 16.4%

Results for NS(=O)(=O)c1cc(Cl)c(NC(=O)COC(=O)c2ccccn2)c(Cl)c1 ?
GLS inh: 5.7%; APE1 inh: -4.9%; Pol kappa inh: -34.1%; Pol eta inh: 79.4µM*; POLI inh: 39.8µM*

Results for Cc1ccc2oc(-c3ccc(NC(=O)COc4ccccc4)cc3O)nc2c1 ?
Pol kappa inh: -8.0%; POLI inh: 89.1µM*

How did S=c1[nH]nc(-c2ccccn2)n1/N=C/c1c(Cl)cccc1Cl do in these assays?
GLS inh: -30.7%; APE1 inh: 7.3%; Pol beta inh: 24.7%; Pol kappa inh: -3.8%; Pol eta inh: -6.2%; POLI inh: 98.4%

How did Cn1ccnc1SCC(=O)Nc1sccc1C#N do in these assays?
GLS inh: 9.8%; APE1 inh: -6.2%; Pol beta inh: 31.6µM*; Pol kappa inh: inconclusive; Pol eta inh: inconclusive; POLI inh: inconclusive

What do the screens show for `CCC(=O)Nc1ccc(Cl)c(NC(=S)NC(=O)c2ccco2)c1`?
GLS inh: 31.5%; APE1 inh: -2.8%; Pol beta inh: 1.8%; Pol kappa inh: -16.7%; Pol eta inh: -15.9%; POLI inh: 68.6%

How did O=C(c1ccccc1)c1cc(-c2ccccc2)on1 do in these assays?
GLS inh: -3.6%; APE1 inh: 3.1%; Pol beta inh: -0.1%; Pol kappa inh: -3.5%; Pol eta inh: -18.2%; POLI inh: 0.4%

Results for O=C(O)c1cc(=O)c2c3nc4ccccc4oc-3cc(=O)c2[nH]1 ?
GLS inh: 28.2µM*; Pol kappa inh: 10µM*; POLI inh: inconclusive

Results for CCC(=O)Nc1cccc(SC)c1 ?
GLS inh: 2.1%; APE1 inh: -1.0%; Pol beta inh: 66.7%; Pol kappa inh: -5.7%; Pol eta inh: -3.4%; POLI inh: 17.6%

What do the screens show for `CC(=O)c1ccc(OCC(O)CN2CCN(CCN3C(=O)c4cccc5cccc(c45)C3=O)CC2)cc1` (stereo unspecified)?
GLS inh: -6.1%; APE1 inh: inconclusive; Pol beta inh: 14.1µM*; Pol kappa inh: -34.5%; Pol eta inh: inconclusive; POLI inh: inconclusive

What do the screens show for `Cc1ccc(N2C(=O)/C(=C\c3ccco3)SC2=S)cc1`?
GLS inh: 5.1%; APE1 inh: -3.6%; Pol beta inh: 44.7µM*; Pol kappa inh: 79.4µM*; Pol eta inh: inconclusive; POLI inh: inconclusive

What do the screens show for `CC(=O)Nc1ccc(NC(=O)CCc2ccc(C)o2)cc1`?
GLS inh: 2.2%; APE1 inh: 7.7%; Pol beta inh: 25.5%; Pol kappa inh: 8.3%; Pol eta inh: -18.3%; POLI inh: 19.0%

What do the screens show for `O=C(Cn1sc2ccccc2c1=O)Nc1ccc(Br)cc1`?
GLS inh: 7.08µM*; Pol eta inh: -8.3%

What do the screens show for `O=C(CCCc1c[nH]c2ccccc12)NCCc1c[nH]c2ccccc12`?
GLS inh: 0.6%; APE1 inh: 46.9%; Pol beta inh: -1.7%; Pol kappa inh: -6.4%; Pol eta inh: 89.1µM*; POLI inh: 29.5%

What do the screens show for `C/C(=N\NC(=O)c1ccc(CSc2nc(C)cc(C)n2)cc1)c1ccco1`?
GLS inh: 2.4%; APE1 inh: 8.0%; Pol beta inh: 56.2µM*; Pol kappa inh: -24.0%; Pol eta inh: -8.4%; POLI inh: 102.8%

Results for Fc1ccc(C(c2nnnn2C2CCCC2)N(Cc2ccco2)CC2CCCO2)cc1 (stereo unspecified) ?
GLS inh: 3.4%; APE1 inh: -4.6%; Pol beta inh: 0.7%; Pol kappa inh: -14.3%; Pol eta inh: -15.3%; POLI inh: inconclusive

What do the screens show for `Cc1ccc(S(=O)(=O)N(CC(=O)NCc2cccnc2)C2CCCCC2)cc1`?
GLS inh: -0.1%; APE1 inh: 2.6%; Pol beta inh: -2.8%; Pol kappa inh: 0.7%; Pol eta inh: -25.0%; POLI inh: 22.0%

How did CCCCNC(=O)N1CCN(c2ccnc3cc(Cl)ccc23)CC1 do in these assays?
GLS inh: 2.6%; APE1 inh: -12.5%; Pol beta inh: 1.6%; Pol kappa inh: -3.3%; Pol eta inh: inconclusive; POLI inh: 28.2µM*

Results for CCCC(=NCCc1c(C)[nH]c2ccccc12)C1=C(O)CC(c2ccccc2)CC1=O (stereo unspecified) ?
GLS inh: -0.9%; APE1 inh: 0.6%; Pol beta inh: 1.5%; Pol kappa inh: -6.9%; Pol eta inh: -25.3%; POLI inh: 89.1µM*

What do the screens show for `C=C(C)C(=O)Nc1cccc(C2=NOC3(C2)C[C@H](C(N)=O)N(C(=O)CC#N)C3)c1` (stereo partly specified)?
GLS inh: -23.7%; APE1 inh: inconclusive; Pol beta inh: 35.5µM*; Pol kappa inh: inconclusive; Pol eta inh: 20µM*; POLI inh: inconclusive

Results for COCCCNC(=O)CSc1ccsc1[N+](=O)[O-] ?
GLS inh: 6.6%; APE1 inh: -5.2%; Pol beta inh: -23.0%; Pol kappa inh: inconclusive; Pol eta inh: 44.7µM*; POLI inh: inconclusive

What do the screens show for `N#Cc1ccsc1NC(=O)CSc1nncs1`?
GLS inh: 0.9%; APE1 inh: 13.0%; Pol kappa inh: -26.6%; Pol eta inh: 39.8µM*; POLI inh: inconclusive

What do the screens show for `COc1ccc(CCn2c(NN)nc3c2c(=O)[nH]c(=O)n3C)cc1`?
GLS inh: -15.6%; APE1 inh: 6.0%; Pol beta inh: 7.6%; Pol kappa inh: -18.6%; Pol eta inh: 89.1µM*; POLI inh: 25.1µM*

How did COc1ccc(CN2CCNC(=O)C2CC(=O)N(C)Cc2ccon2)c(F)c1 (stereo unspecified) do in these assays?
GLS inh: 12.0%; APE1 inh: -6.4%; Pol beta inh: 21.3%; Pol kappa inh: -3.3%; Pol eta inh: -14.1%; POLI inh: 22.4%

Source: PubChem (National Center for Advancing Translational Sciences (NCATS))
